Results filed as inconclusive are left out. Calls of active or inactive are those of the source. Calls come from the whole dose curve; as a rule, active = well fitted curve in the direction sought with a large enough effect; inconclusive = small, poorly fitted or top-dose-only effect, or another doubt; inactive = no such curve, though single readings can be large; an effect the other way counts as inactive or inconclusive.
Tests used:
[1] = target: Glutathione peroxidase 1 (Homo sapiens) (UniProt P07203); experiment: Primary qHTS Assay for Inhibitors of Recombinant Selenoprotein Glutathione Peroxidase 1 (GPX1) (AID 1845191); note: nearly all actives have a fitted effect of over 65% in size; note: potency is the fitted concentration of half-maximal effect
Procedure, shortened: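 10 nM GPX1 + cpd, 30 min RT; start w/ 1 mM GSH, 0.5 mM cumene hydroperoxide, 0.5 mM NADPH, 100 nM GR, 0.01% BSA; buffer 50 mM Tris-HCl pH 7.5, 2 mM EDTA, 150 mM NaCl; Fl 340/450, 0 & 15 min.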

[2] = target: Phospholipid hydroperoxide glutathione peroxidase GPX4 (Homo sapiens) (UniProt P36969); experiment: Primary qHTS Assay for Inhibitors of Recombinant Selenoprotein Glutathione Peroxidase 4 (GPX4) (AID 1845192); note: nearly all actives have a fitted effect of over 65% in size
Procedure, shortened: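 NADPH consumption, followed by fluorescence at 340/450 nm between 0 and 15 min, reports GPX4 activity via coupled glutathione reductase (100 nM). Enzyme 200 nM was pre-exposed to compound 30 min; 0.5 mM cumene hydroperoxide and 1 mM GSH served as substrates.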

[3] = target: Luciferin 4-monooxygenase (Photinus pyralis) (UniProt P08659); experiment: Primary firefly luciferase (FLuc) qHTS assay for identification of artifact compounds. (AID 1845220); note: nearly all actives have a fitted effect of over 60% in size; note: potency is the fitted concentration of half-maximal effect
Procedure, shortened: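 FLuc 10 nM; luciferin 10 uM; ATP 10 uM; Tris-acetate pH 7.6, Mg-acetate 10 mM; 15 min RT preincubation; 5 min reaction; luminescence.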

[4] = Primary fluorescence-based thiol-reactive (MSTI) qHTS assay for identification of artifact compounds. (AID 1845221); note: potency is the fitted concentration of half-maximal effect; nearly all actives have a fitted effect of over 65% in size
Procedure, shortened: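 qHTS titration of compound; 4 uM MSTI, PBS pH 7.4, 2% DMSO; 1 h RT, dark; fluorescence 525/598 nm; normalized to Acetyl-MSTI and MSTI; 4-parameter Hill fit.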

[5] = test system: Nanoluciferase (engineered Oplophorus gracilirostris luciferase); experiment: Primary Nanoluciferase (NLuc) qHTS assay for identification of artifact compounds. (AID 1845222);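 note: NLuc secreted into diluted conditioned medium of S16 cells; series mostly up to about 54 µM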
Procedure, shortened: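 NLuc from S16 cell medium (1:55) plus test compounds, 15 min, room temperature. Luminescence after Nano-Glo (1:100) addition, 5 min.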

[6] = Primary redox qHTS assay for identification of artifact compounds. (AID 1845223)
Procedure, shortened: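 Amplex Red (25 uM) and HRP (250 mU/mL) in HBSS, with compounds for 15 min, then 250 uM DTT for 30 min, room temperature, dark. Fluorescence 525/598 nm read; normalized to DMSO and 10 uM DA3003; Hill fit.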

[7] = Quantitative High-Throughput drug screen in 47 multiple myeloma cell lines against the NCATS MIPE library collection: FR4_PLB cell viability assay (AID 1918924; note: nearly all actives have a fitted effect of over 35% in size; note: potency is the fitted concentration of half-maximal effect)
Procedure, shortened: (§1)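 Primary qHTS used for cherry-picking: cells at 500/well, library compounds for 48 h (37C, 5% CO2), luminescent ATP assay.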

[8] = Quantitative High-Throughput drug screen in 47 multiple myeloma cell lines against the NCATS MIPE library collection: Delta47_JCRB cell viability assay (AID 1918925; note: potency is the fitted concentration of half-maximal effect; nearly all actives have a fitted effect of over 45% in size)
Procedure, shortened: as §1

[9] = Quantitative High-Throughput drug screen in 47 multiple myeloma cell lines against the NCATS MIPE library collection: EJM_DSMZ cell viability assay (AID 1918926; note: nearly all actives have a fitted effect of over 30% in size; note: potency is the fitted concentration of half-maximal effect)
Procedure, shortened: as §1

Measured: Potency

Sequence of Glutathione peroxidase 1 (Homo sapiens) (P07203 whole entry, looked up): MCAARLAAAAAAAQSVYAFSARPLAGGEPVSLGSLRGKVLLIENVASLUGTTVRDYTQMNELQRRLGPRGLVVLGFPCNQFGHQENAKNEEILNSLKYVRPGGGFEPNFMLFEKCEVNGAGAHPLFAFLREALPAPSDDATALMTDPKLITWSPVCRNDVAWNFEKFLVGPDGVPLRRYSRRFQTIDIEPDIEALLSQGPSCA
Sequence of Phospholipid hydroperoxide glutathione peroxidase GPX4 (Homo sapiens) (P36969 whole entry, looked up): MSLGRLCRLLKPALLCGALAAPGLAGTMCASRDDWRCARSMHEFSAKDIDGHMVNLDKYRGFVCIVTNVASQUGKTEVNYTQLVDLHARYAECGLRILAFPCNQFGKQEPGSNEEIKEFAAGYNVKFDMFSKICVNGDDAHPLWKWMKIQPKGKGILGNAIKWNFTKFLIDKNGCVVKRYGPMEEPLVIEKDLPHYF

Cc1nc(N)sc1-c1ccnc(Nc2ccc(N3CCOCC3)cc2)n1
active: [3] 5.36 µM | [4] 1.5 µM | [7] 14.8 µM | [8] 10.5 µM | [9] 18.7 µM
inactive: [1] | [2] | [5] | [6]

CCn1c(C(=O)N(C2CC2)C2CC2)cc2c3c(ncn3C)c(Nc3cc(C)n(C)n3)nc21
inactive: [1] | [2] | [3] | [5] | [6]

COc1cc(N2CCC(N3CCN(C)CC3)CC2)ccc1Nc1ncnc(Nc2ccccc2S(=O)(=O)C(C)C)n1
inactive: [1] | [2] | [3] | [5]

Cc1cnc(C(=O)O)c[n+]1[O-]
inactive: [1] | [2] | [7] | [9]

Cc1ccc(C(=O)Nc2cccc(C(F)(F)F)c2)cc1Nc1nc(-c2cccnc2)nc2c1cnn2C
inactive: [1] | [2]
active: [7] 9.35 µM | [8] 5.26 µM | [9] 18.7 µM

CCCCCNC(=O)N1CCC(CN(Cc2ccc(Cl)cc2)Cc2ccc([N+](=O)[O-])s2)C1 (stereo not drawn)
active: [1] 2.05 µM | [7] 23.5 µM
inactive: [2]

O=c1cc(-c2ccccc2)oc2cc(O)cc(O)c12
inactive: [1] | [2] | [7] | [9]

O=C(N[C@@H](c1ccccc1)[C@@H]1CCCCN1)c1cccc(C(F)(F)F)c1Cl
active: [8] 14.8 µM | [9] 18.7 µM
inactive: [1] | [2] | [7]

CO[C@@H](C(=O)N1Cc2[nH]nc(NC(=O)c3ccc(N4CCN(C)CC4)cc3)c2C1)c1ccccc1
active: [7] 23.5 µM | [8] 6.62 µM
inactive: [1] | [2]

From PubChem BioAssay (NCATS)
